Assay [1] is described as follows: qHTS of pediatric cancer cell lines to identify multiple opportunities for drug repurposing: Confirmatory screen for BT-12 cells (AID 1347112). Further: nearly all actives have a fitted effect of over 55% in size. Further: potency means the concentration at half of the fitted maximal effect. Summed up:
(§1)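 Viability after 48 h compound treatment at 37C, 500-1,000 cells/well, read as ATP luminescence with CellTiter-Glo. Primary screens used 11-point (MIPE, 0.78 nM-46 µM) or 8-point (NPC, 0.59 nM-46 µM) final concentrations; follow-up screens used 11-point dilutions.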

Assay [2] is described as follows: qHTS of pediatric cancer cell lines to identify multiple opportunities for drug repurposing: Confirmatory screen for LAN-5 cells (AID 1347113). Further: nearly all actives have a fitted effect of over 65% in size. Further: potency means the concentration at half of the fitted maximal effect. In a few lines: as §1
The nature of assay [3]: qHTS of pediatric cancer cell lines to identify multiple opportunities for drug repurposing: Confirmatory screen for DAOY cells (AID 1347114). Further: nearly all actives have a fitted effect of over 65% in size. Further: potency means the concentration at half of the fitted maximal effect. Summed up:
(§2)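 Viability measured as metabolically active cells via CellTiter-Glo luminescence following 48 hours of compound exposure, 11-point dilutions in confirmatory testing. 500-1,000 cells/well plated 5 hours before dosing; controls were DMSO and 2.3 µM bortezomib.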

The nature of assay [4]: qHTS of pediatric cancer cell lines to identify multiple opportunities for drug repurposing: Confirmatory screen for NB-EBc1 cells (AID 1347115).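 Further: cells exposed to compound for 48 h before the viability read; nearly all actives have a fitted effect of over 45% in size.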 Further: potency means the concentration at half of the fitted maximal effect. In a few lines:
as §1

The nature of assay [5]: qHTS of pediatric cancer cell lines to identify multiple opportunities for drug repurposing: Confirmatory screen for SJ-GBM2 cells (AID 1347116). Further: nearly all actives have a fitted effect of over 60% in size. Summed up:
as §2

Assay [6] can be described thus: qHTS of pediatric cancer cell lines to identify multiple opportunities for drug repurposing: Confirmatory screen for TC32 cells (AID 1347118).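 Further: cells exposed to compound for 48 h before the read; nearly all actives have a fitted effect of over 65% in size.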 Further: potency means the concentration at half of the fitted maximal effect. In a few lines:
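qHTS, TC32, 48 h drug treatment, CellTiter-Glo luminescence as a proxy for metabolically active cells; primary top concentration 46 µM (MIPE 11-pt, NPC 8-pt); confirmatory 11-pt.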

The nature of assay [7]: qHTS of pediatric cancer cell lines to identify multiple opportunities for drug repurposing: Confirmatory screen for MG 63 (6-TG R) cells (AID 1347119). Further: nearly all actives have a fitted effect of over 55% in size. Further: potency means the concentration at half of the fitted maximal effect. Summed up: as §1
Assay [8] in a line: qHTS of pediatric cancer cell lines to identify multiple opportunities for drug repurposing: Confirmatory screen for control Hh wild type fibroblast cells (AID 1347121). Further: nearly all actives have a fitted effect of over 70% in size. In a few lines: as §1
Assay [9] in a line: qHTS of pediatric cancer cell lines to identify multiple opportunities for drug repurposing: Confirmatory screen for U-2 OS cells (AID 1347122). Further: nearly all actives have a fitted effect of over 65% in size. Further: potency means the concentration at half of the fitted maximal effect. In a few lines:
as §1

Assay [10] in a line: qHTS of pediatric cancer cell lines to identify multiple opportunities for drug repurposing: Confirmatory screen for Rh41 cells (AID 1347123).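 Further: 48 h compound exposure; nearly all actives have a fitted effect of over 60% in size.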 Further: potency means the concentration at half of the fitted maximal effect. In a few lines: as §1
A short description of assay [11]: qHTS of pediatric cancer cell lines to identify multiple opportunities for drug repurposing: Confirmatory screen for Rh18 cells (AID 1347125). Further: nearly all actives have a fitted effect of over 55% in size. Further: potency means the concentration at half of the fitted maximal effect. Summed up: as §1
Assay [12] is described as follows: qHTS of pediatric cancer cell lines to identify multiple opportunities for drug repurposing: Confirmatory screen for Rh30 cells (AID 1347126). Further: nearly all actives have a fitted effect of over 55% in size. Further: potency means the concentration at half of the fitted maximal effect. Summed up: as §1
A short description of assay [13]: qHTS of pediatric cancer cell lines to identify multiple opportunities for drug repurposing: Confirmatory screen for Saos-2 cells (AID 1347127). Further: nearly all actives have a fitted effect of over 60% in size. Further: potency means the concentration at half of the fitted maximal effect. Summed up: as §1
Assay [14] is described as follows: qHTS of pediatric cancer cell lines to identify multiple opportunities for drug repurposing: Confirmatory screen for SK-N-SH cells (AID 1347129).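 Further: cells exposed to compound for 48 h before viability read; nearly all actives have a fitted effect of over 60% in size.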 Further: potency means the concentration at half of the fitted maximal effect. In a few lines: as §1
A short description of assay [15]: qHTS of pediatric cancer cell lines to identify multiple opportunities for drug repurposing: Confirmatory screen for OHS-50 cells (AID 1347128). Further: potency means the concentration at half of the fitted maximal effect. In a few lines:
as §1

Assay [16] addresses N-terminal Xaa-Pro-Lys N-methyltransferase 1 (Homo sapiens) (UniProt Q9BV86). Briefly: qHTS Assay for Inhibitors of N-terminal methyltransferase 1 (NTMT1): LOPAC validation of the NTMT1 SAHH-coupled ThioGlo3 Assay (AID 1347143).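 Further: SAH from peptide methylation measured as thiol fluorescence via SAHH coupling and ThioGlo3; nearly all actives have a fitted effect of over 70% in size.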 In a few lines:
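Steps: dispense 125nM NTMT1; pin-transfer test compounds at several concentrations, with 1uM RCC1-6 peptide as control; incubate 1 min; start with reagent holding 100uM SAM, 10uM SAHH, 15uM ThioGlo3; read at 0 and 30 min.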

Assay [17] has as its system Zika virus NS2B-NS3 protease (unlinked). Briefly: Optimization of GU AMC qHTS for Zika virus inhibitors: Unlinked NS2B-NS3 protease assay (AID 1347151). Further: series mostly up to about 52 µM; nearly all actives have a fitted effect of over 80% in size. In a few lines: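 In this qHTS, compounds acted on 25 nM unlinked Zika NS2B–NS3 in pH 8.0 Tris/Tween buffer. Cleavage of an AMC peptide ran 15 min at room temperature, to about 20% conversion.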

Each structure is given as a SMILES string. Records with an inconclusive call do not appear. Active and inactive are the calls of the source. The call rests on the fitted dose curve; in most records, active means well fitted curve in the direction sought with a large enough effect; inconclusive means small, poorly fitted or top-dose-only effect, or another doubt; inactive means no such curve, though single readings can be large; an effect the other way counts as inactive or inconclusive.

N-terminal Xaa-Pro-Lys N-methyltransferase 1 (Homo sapiens), sequence (Q9BV86 whole entry, looked up): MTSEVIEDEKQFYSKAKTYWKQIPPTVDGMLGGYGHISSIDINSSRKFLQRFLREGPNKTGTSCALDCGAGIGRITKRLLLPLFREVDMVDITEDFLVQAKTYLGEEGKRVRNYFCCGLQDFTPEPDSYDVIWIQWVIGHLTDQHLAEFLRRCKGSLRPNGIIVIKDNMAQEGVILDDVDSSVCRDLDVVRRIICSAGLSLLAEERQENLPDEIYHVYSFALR

As to `CCOC(=O)[C@H](CCc1ccccc1)N[C@H]1CS[C@H](c2cccs2)CN(CC(=O)O)C1=O`, the Potency entry in assay [1], in assay [2], in [3], in assay [4], in assay [5] and in assay [7] was “inactive” each time. The Potency result in [8], in [9], in assay [10], in assay [11], in assay [12] and in [13] was “inactive” throughout. Besides, the Potency entry in assay [14] was “inactive”. For the same compound, the Potency in assay [6] is 8.27 µM (active).
For `CS(=O)(=O)c1ccc([C@@H](O)[C@@H](CO)NC(=O)C(Cl)Cl)cc1`, the Potency result in assay [1], in assay [2], in [3], in assay [4], in [5] and in assay [6] was “inactive” in each case. Moreover, the Potency result in assay [8], in [9], in assay [10], in assay [11], in [12] and in assay [15] was “inactive” in each case. Further, in [14], the Potency result is “inactive”.
As for `CC(C)(C)C(=O)OCOP(=O)(COCCn1cnc2c(N)ncnc21)OCOC(=O)C(C)(C)C`, the Potency in [1] was 16.5 µM (active); in assay [2] it was 9.27 µM (active); in assay [4], 8.27 µM (active); in assay [6], 1.17 µM (active); in assay [7] it was 5.22 µM (active); in [10], 20.8 µM (active). For the same compound, the Potency in [13] was 14.7 µM (active); in [15] it was 16.5 µM (active). The Potency result in [3], in assay [5], in assay [9], in assay [11] and in assay [14] was “inactive” each time.
Take `C[C@@H]1C[C@H]2[C@@H]3CCC4=CC(=O)C=C[C@]4(C)[C@@]3(Cl)[C@@H](O)C[C@]2(C)[C@@]1(OC(=O)c1ccco1)C(=O)CCl`: the Potency in assay [1] is 5.85 µM (active); in assay [2] it was 0.233 µM (active); in [3], 10.4 µM (active); in assay [6], 0.928 µM (active); in assay [9], 3.29 µM (active); in assay [10] it was 1.04 µM (active). Further, the Potency in assay [11] was 20.8 µM (active); in assay [13] it was 4.14 µM (active); in [15], 11.7 µM (active); in [14] it was 14.8 µM (active). In assay [8], the Potency entry was “inactive”.
`COc1cc2c(Nc3ccc(Br)cc3F)ncnc2cc1OCC1CCN(C)CC1`: the Potency result in assay [1], in assay [2], in assay [4], in assay [5], in assay [6] and in [7] was “inactive” in each case. The Potency entry in assay [8], in assay [9], in assay [11] and in [13] was “inactive” each time. Moreover, the figures for the Potency in assay [10] and in [14] were 16.5 µM (active) and 16.6 µM (active), respectively.
On to `CNNCc1ccc(C(=O)NC(C)C)cc1`, for which the Potency entry in assay [1], in [2], in [3], in assay [4], in [5] and in assay [7] was “inactive” throughout. Moreover, the Potency entry in assay [8], in [9], in assay [10], in assay [12], in [13] and in assay [15] was “inactive” in each case. Besides, the Potency entry in [14] was “inactive”.
`Cn1nnc2c(C(N)=O)ncn2c1=O`: the Potency result in assay [1], in assay [2], in [3], in assay [4], in [5] and in [6] was “inactive” each time. The Potency result in assay [7], in assay [8], in [9], in assay [10], in assay [11] and in assay [12] was “inactive” in each case. The Potency result in assay [13], in assay [15] and in [14] was “inactive” each time.
Turning to `CNS(=O)(=O)CCc1ccc2[nH]cc(C3CCN(C)CC3)c2c1`, the Potency entry in assay [1], in assay [2], in assay [3], in [4], in assay [5] and in assay [7] was “inactive” each time. Further, the Potency entry in assay [8], in assay [9], in assay [10], in assay [11], in assay [12] and in assay [13] was “inactive” in each case. Besides, the Potency entry in assay [15], in [14], in assay [16] and in assay [17] was “inactive” throughout. Also, the Potency in [6] was 13.1 µM (active).
In the case of `CCC(=O)O[C@]1(C(=O)CCl)[C@@H](C)C[C@H]2[C@@H]3CCC4=CC(=O)C=C[C@]4(C)[C@@]3(F)[C@@H](O)C[C@@]21C`, the Potency result in assay [1], in assay [2], in assay [3], in assay [4], in assay [5] and in [6] was “inactive” each time. The Potency entry in assay [7], in assay [8], in assay [9], in assay [11], in assay [13] and in assay [15] was “inactive” each time. Moreover, the Potency result in [14] is “inactive”. Further, the figures for the Potency in [10] and in [12] were 26.1 µM (active) and 13.1 µM (active), respectively.
For the compound `CC(C)(C#N)c1cc(Cn2cncn2)cc(C(C)(C)C#N)c1`, the Potency result in assay [1], in assay [2], in [3], in [4], in assay [6] and in assay [7] was “inactive” throughout. Moreover, the Potency entry in assay [8], in assay [9], in [10], in [11], in assay [12] and in assay [13] was “inactive” each time. For the same compound, the Potency result in assay [15] and in [14] was “inactive” throughout.
Take `C[C@@H](CN1CC(=O)NC(=O)C1)N1CC(=O)NC(=O)C1`: the Potency entry in [1], in assay [2], in assay [3], in [4], in [5] and in assay [6] was “inactive” in each case. For the same compound, the Potency result in assay [8], in assay [9], in [10], in assay [11], in [12] and in assay [13] was “inactive” throughout. The Potency result in assay [15] and in assay [14] was “inactive” throughout.

The values above are taken from PubChem BioAssay (NCATS).
